Experimental data published in paper PMC5540273 (PLoS ONE, 2017).
Values joined by “and” are separate entries in the source; they are usually repeats but may differ in a detail not shown here. Identical values can stand only once. Like-named read-outs stand apart in the source and are kept apart here.

What was measured:
[1] = tested on: QSK; conditions: n = 1
[2] = tested on: RAF1; conditions: n = 1
[3] = tested on: RET; conditions: n = 1
[4] = tested on: RIOK1; conditions: n = 1
[5] = tested on: RIOK2; conditions: n = 1
[6] = tested on: RIOK3; conditions: n = 1
[7] = tested on: RIPK1; conditions: n = 1
[8] = tested on: RIPK2; conditions: n = 1
[9] = tested on: RIPK4; conditions: n = 1
[10] = tested on: RIPK5; conditions: concentration: 1 μM, replicates: in singlicate; n = 1
[11] = concentration: 1 μM, replicates: in singlicate
[12] = concentration: 1 μM,replicates: in singlicate, 1 µM
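Note: KINOMEscan kinase panel screen.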

Cl.c1ccc(-c2n[nH]cc2-c2ccnc(-c3ccc(CN4CCOCC4)cc3)c2)nc1 [GW776245]
%Inh [1, 11]: 0% | %Inh [2, 11]: 37% | %Inh [3, 11]: 0% | %Inh [4, 11]: 19% | %Inh [5, 11]: 0% | %Inh [6, 11]: 20% | %Inh [7, 11]: 11% | %Inh [8, 11]: 36% | %Inh [9, 11]: 0% | %Inh [10]: 0%

Fc1cc(Cl)ccc1Nc1ccnc2cc(I)ccc12 [GW551191]
%Inh [1, 11]: 37% | %Inh [2, 11]: 10% | %Inh [3, 11]: 53% | %Inh [4, 11]: 31% | %Inh [5, 11]: 0% | %Inh [6, 11]: 19% | %Inh [7, 11]: 0% | %Inh [8, 11]: 67% | %Inh [9, 11]: 12% | %Inh [10]: 0%

Cc1ccc(-c2cc(-c3c[nH]nc3-c3ccccn3)ccn2)cc1 [GW684088]
%Inh [1, 11]: 0% | %Inh [2, 11]: 21% | %Inh [3, 11]: 6% | %Inh [4, 11]: 18% | %Inh [5, 11]: 0% | %Inh [6, 11]: 3% | %Inh [7, 11]: 28% | %Inh [8, 11]: 27% | %Inh [9, 11]: 0% | %Inh [10]: 3%

O=C(Nc1ccc2c(c1)OCO2)NC1CCN(c2ccnc(Nc3ccc(F)cc3)n2)C1 (centres unmarked) [GSK1379724]
%Inh [1, 11]: 8% | %Inh [2, 11]: 16% | %Inh [3, 11]: 22% | %Inh [4, 11]: 9% | %Inh [5, 11]: 0% | %Inh [6, 11]: 5% | %Inh [7, 11]: 0% | %Inh [8, 11]: 0% | %Inh [9, 11]: 11% | %Inh [10]: 0%

CN(C)CCN(C)C(=O)c1cc(-c2ccncc2)c(-c2ccc(Cl)c(O)c2)o1.Cl.Cl [SB-710397]
%Inh [1, 11]: 0% | %Inh [2, 11]: 87% | %Inh [3, 11]: 24% | %Inh [4, 11]: 37% | %Inh [5, 11]: 0% | %Inh [6, 11]: 0% | %Inh [7, 11]: 0% | %Inh [8, 11]: 59% | %Inh [9, 11]: 14% | %Inh [10]: 0%

COc1ccccc1CNC(=O)c1cc(C(=O)c2ccccc2C)c[nH]1 [GSK364507]
%Inh [1, 11]: 8% | %Inh [2, 11]: 25% | %Inh [3, 11]: 14% | %Inh [4, 11]: 30% | %Inh [5, 11]: 0% | %Inh [6, 11]: 1% | %Inh [7, 11]: 0% | %Inh [8, 11]: 9% | %Inh [9, 11]: 19% | %Inh [10]: 0%

COc1cc2nccc(Nc3ccc(NC(=O)c4ccc(C)cc4)c(O)c3)c2cc1OC.Cl [GW440132]
%Inh [1, 11]: 2% | %Inh [2, 11]: 5% | %Inh [3, 11]: 49% | %Inh [4, 11]: 46% | %Inh [5, 11]: 13% | %Inh [6, 11]: 0% | %Inh [7, 11]: 4% | %Inh [8, 11]: 17% | %Inh [9, 11]: 0% | %Inh [10]: 0%

CSc1nn2c(=O)cc(N3CCOCC3)nc2n1Cc1cccc(C(F)(F)F)c1C [GSK2363608]
%Inh [1, 12]: 55% and 8% | %Inh [2, 12]: 14% and 11% | %Inh [3, 12]: 19% and 56% | %Inh [4, 12]: 37% and 10% | %Inh [5, 12]: 19% and 5% | %Inh [6, 12]: 39% and 0% | %Inh [7, 12]: 26% and 0% | %Inh [8, 12]: 0% and 14% | %Inh [9, 12]: 22% and 13% | %Inh [10]: 0%

CS(=O)(=O)c1ccc(-c2c(-c3ncn[nH]3)sc(N3CCOCC3)c2C#N)cc1
%Inh [1, 11]: 0% | %Inh [2, 11]: 0% | %Inh [3, 11]: 5% | %Inh [4, 11]: 0% | %Inh [5, 11]: 0% | %Inh [6, 11]: 0% | %Inh [7, 11]: 6% | %Inh [8, 11]: 0% | %Inh [9, 11]: 0% | %Inh [10]: 18%

CC1=C(C(=O)Nc2cc3cn[nH]c3cc2F)C(c2ccc(C(F)(F)F)cc2)CC(=O)N1 (centres unmarked) [GSK429286]
%Inh [1, 11]: 14% | %Inh [2, 11]: 5% | %Inh [3, 11]: 44% | %Inh [4, 11]: 34% | %Inh [5, 11]: 23% | %Inh [6, 11]: 0% | %Inh [7, 11]: 0% | %Inh [8, 11]: 12% | %Inh [9, 11]: 13% | %Inh [10]: 1%

Fc1cccc(COc2nnc(-c3ccc4c(c3)CCO4)o2)c1
%Inh [1, 11]: 7% | %Inh [2, 11]: 4% | %Inh [3, 11]: 5% | %Inh [4, 11]: 9% | %Inh [5, 11]: 0% | %Inh [6, 11]: 0% | %Inh [7, 11]: 0% | %Inh [8, 11]: 0% | %Inh [9, 11]: 0% | %Inh [10]: 15%

O=C(O)COc1ncnc2cc(-c3ccc4[nH]ncc4c3)sc12
%Inh [1, 11]: 0% | %Inh [2, 11]: 1% | %Inh [3, 11]: 11% | %Inh [4, 11]: 0% | %Inh [5, 11]: 16% | %Inh [6, 11]: 0% | %Inh [7, 11]: 0% | %Inh [8, 11]: 0% | %Inh [9, 11]: 30% | %Inh [10]: 6%

COc1cc2ncn(-c3cc(OCC4CCCO4)c(C(N)=O)s3)c2cc1OC (centres unmarked) [GSK204607]
%Inh [1, 11]: 0% | %Inh [2, 11]: 0% | %Inh [3, 11]: 0% | %Inh [4, 11]: 77% | %Inh [5, 11]: 0% | %Inh [6, 11]: 94.5% | %Inh [7, 11]: 5% | %Inh [8, 11]: 7% | %Inh [9, 11]: 0% | %Inh [10]: 0%

C[C@@H]1CCCCN1c1cc(-c2ccc3c(N)n[nH]c3c2)nc(N)n1 [GSK2258759]
%Inh [1, 11]: 0% | %Inh [2, 11]: 3% | %Inh [3, 11]: 6% | %Inh [4, 11]: 47% | %Inh [5, 11]: 1% | %Inh [6, 11]: 19% | %Inh [7, 11]: 0% | %Inh [8, 11]: 11% | %Inh [9, 11]: 20% | %Inh [10]: 0%

COc1cccc(NC(=O)NC2CCN(c3ccnc(Nc4ccc(F)cc4)n3)C2)c1 (centres unmarked) [GSK1379721]
%Inh [1, 11]: 3% | %Inh [2, 11]: 3% | %Inh [3, 11]: 0% | %Inh [4, 11]: 16% | %Inh [5, 11]: 0% | %Inh [6, 11]: 13% | %Inh [7, 11]: 29% | %Inh [8, 11]: 2% | %Inh [9, 11]: 17% | %Inh [10]: 18%

Cc1ccccc1-n1cnc2c(N)ncnc21 [SKF-97510]
%Inh [1, 11]: 0% | %Inh [2, 11]: 0% | %Inh [3, 11]: 17% | %Inh [4, 11]: 0% | %Inh [5, 11]: 0% | %Inh [6, 11]: 0% | %Inh [7, 11]: 10% | %Inh [8, 11]: 0% | %Inh [9, 11]: 0% | %Inh [10]: 0%

O=C(Nc1n[nH]c2cc(-c3cccc(F)c3F)ccc12)C1CC1 [SB-733894]
%Inh [1, 11]: 26% | %Inh [2, 11]: 12% | %Inh [3, 11]: 0% | %Inh [4, 11]: 47% | %Inh [5, 11]: 0% | %Inh [6, 11]: 52% | %Inh [7, 11]: 72% | %Inh [8, 11]: 0% | %Inh [9, 11]: 18% | %Inh [10]: 31%
